Reference: the supplement of paper PMC7156485

Key:
Details in all cases: concentration: 10 µM; 24 h
HCC1569 [1] = experiment: cell number relative to DMSO (% of DMSO); higher = more cells (less growth inhibition / toxicity)
Procedure, shortened: (§1)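 Six fields per well were imaged at ×10 after the cells were fixed in 3.7% formaldehyde and stained with a rabbit anti-H1.0 antibody, an AlexaFluor 647 secondary and DAPI. The HCC1569 and TDF cells had been plated at 800 per well in 384-well plates (RPMI, 10% FBS) and treated in triplicate with compounds at 10 µM for 24 h at 37 °C. The values are the median of replicates of H1.0 nuclear intensity or cell number, as percent of the plate control. Smoothing for positional effects was applied to HCC1569 data.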

TDF [2] = experiment: as above
Procedure, shortened: as §1

TDF [3] = experiment: H1.0 immunofluorescence intensity relative to DMSO (% of DMSO); higher = stronger H1.0 induction, active = 120 or more
Procedure, shortened: as §1

HCC1569 [4] = experiment: H1.0 immunofluorescence intensity relative to DMSO (% of DMSO); higher = stronger H1.0 induction, active = 140 or more
Procedure, shortened: as §1
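Wherever H1.0 immunofluorescence intensity relative to DMSO is given: TDF is a line of transformed human dermal fibroblasts of mesenchymal origin.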
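Wherever cell number relative to DMSO is given: TDF denotes transformed human dermal fibroblasts of mesenchymal origin.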

Compound	cell number (HCC1569 [1])	cell number (TDF [2])	H1.0 immunofluorescence intensity (TDF [3])	H1.0 immunofluorescence intensity (HCC1569 [4])
CC(C)(CCCCCCCCCCC(C)(C)CC(=O)O)CC(=O)O [3,3,14,14-tetramethylhexadecanedioic acid]	102	97.7	96.6 (inactive)	93.7 (inactive)
CCc1ccc(CCOc2ccc(CC3SC(=O)NC3=O)cc2)nc1 (configuration not stated) [Pioglitazone]	102	105	94.2 (inactive)	102 (inactive)
Nc1nc(Nc2ccc(S(N)(=O)=O)cc2)nn1C(=S)Nc1c(F)cccc1F [Cdk1/2 Inhibitor III]	51.9	14.2	133 (active)	128 (inactive)
CN1CCN(c2c(F)cc3c(=O)c(C(=O)O)cn4c3c2SCC4)CC1 [Rufloxacin]	107	94.7	100 (inactive)	95.2 (inactive)
COc1ccccc1N1CCN(CCN(C(=O)c2ccc(F)cc2)c2ccccn2)CC1.Cl.Cl [p-MPPF dihydrochloride]	99.7	109	89.7 (inactive)	87.2 (inactive)
COc1cccc(-c2cn(-c3ccc(CCN4CCC(O)CC4)cc3)c3ncnc(N)c23)c1	45.9	53.9	127 (active)	177 (active)
C=CC(=O)Nc1cc2c(Nc3ccc(F)c(Cl)c3)ncnc2cc1OCCCN1CCOCC1.Cl.Cl [Canertinib]	75.8	87.4	108 (inactive)	125 (inactive)
O=P(O)(O)C(O)(Cn1ccnc1)P(=O)(O)O [Zoledronic acid]	99	89	94 (inactive)	100 (inactive)
